# Results filed as inconclusive are left out. Active and inactive are the calls of the source. The calls were made as follows: active = hit-call score of the fitted dose curve at least 0.9, where 1 is the maximum; inconclusive = response in the unintended direction; inactive = score below 0.9.
# Molecular target: Retinoic acid receptor RXR-alpha (Homo sapiens) (UniProt P19793)
# Test: TOX21_TR_RXR_BLA_Antagonist_Followup_ratio: Tox21 Thyroid Hormone Receptor beta Retinoid X Receptor alpha (RXRa) Antagonism Beta-lactamase (BLA) Follow-Up Assay, Ratio (AID 2283972)
# Outline: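 HEK293T RXRa-bla, 2% charcoal-stripped FBS medium, 16 h compound exposure at 37C, qHTS 11 conc x3. CCF4 FRET ratio ch2/ch1 (460:530), DMSO = baseline, loss-of-signal fit.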
# Sequence of Retinoic acid receptor RXR-alpha (Homo sapiens) (P19793 whole entry, looked up): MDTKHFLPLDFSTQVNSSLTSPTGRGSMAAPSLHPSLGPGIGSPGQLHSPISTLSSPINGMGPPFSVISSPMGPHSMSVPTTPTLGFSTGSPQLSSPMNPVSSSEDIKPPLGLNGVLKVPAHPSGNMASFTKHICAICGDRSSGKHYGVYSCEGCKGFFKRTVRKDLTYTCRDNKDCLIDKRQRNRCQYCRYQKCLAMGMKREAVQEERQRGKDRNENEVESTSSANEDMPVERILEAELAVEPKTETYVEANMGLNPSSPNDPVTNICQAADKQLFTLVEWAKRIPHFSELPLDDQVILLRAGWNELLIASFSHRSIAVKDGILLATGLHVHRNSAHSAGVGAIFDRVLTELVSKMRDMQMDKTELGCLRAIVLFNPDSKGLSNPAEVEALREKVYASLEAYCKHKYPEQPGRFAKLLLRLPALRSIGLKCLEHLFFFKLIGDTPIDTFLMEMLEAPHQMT
SMILES,outcome,AC50
CC(C)c1c(C(=O)Nc2ccccc2)c(-c2ccccc2)c(-c2ccc(F)cc2)n1CC[C@@H](O)C[C@@H](O)CC(=O)O,inactive,
Nc1ccn([C@@H]2O[C@H](CO)[C@@H](O)C2O)c(=O)n1 (stereo partly specified),inactive,
COc1ccccc1NC(=O)c1cc2ccccc2cc1O,,22 µM (active)
Nc1cc(Cl)c(-c2cc(Cl)c(N)cc2Cl)cc1Cl,,24.6 µM (active)
Clc1ccc(Nc2nnc(Cc3ccncc3)c3ccccc23)cc1,inactive,

# Tested on: not listed separately
# Test: TOX21_TR_RXR_BLA_Antagonist_Followup_viability: Viability Assessment in the Tox21 Thyroid Hormone Receptor beta Retinoid X Receptor alpha (RXRa) Antagonism Beta-lactamase (BLA) Follow-Up Assay (AID 2283979)
# Outline: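 Follow-up compounds (11 concentrations, triplicate) were incubated 16 h at 37C/5% CO2 with HEK293T RXRa-bla cells seeded at 2,500/well in charcoal-stripped-serum medium. ATP content by CellTiter-Glo luminescence gave viability; curves fitted in both directions against DMSO.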
SMILES,outcome,AC50
CC(C)c1c(C(=O)Nc2ccccc2)c(-c2ccccc2)c(-c2ccc(F)cc2)n1CC[C@@H](O)C[C@@H](O)CC(=O)O,inactive,
Nc1ccn([C@@H]2O[C@H](CO)[C@@H](O)C2O)c(=O)n1 (stereo partly specified),inactive,
O=c1cc(-c2ccccc2)oc2ccc3ccccc3c12,inactive,
COc1ccccc1NC(=O)c1cc2ccccc2cc1O,,24.1 µM (active)
Nc1cc(Cl)c(-c2cc(Cl)c(N)cc2Cl)cc1Cl,,28 µM (active)

# Tested on: DIO1 (gene 1733)
# Test: CCTE_GLTED_hDIO1: CCTE's human Deiodinase 1 (DIO1) Inhibition Assay, Great Lakes Toxicology and Ecology Division (GLTED) Lab (AID 2283987);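 also: isolated human DIO1 enzyme in a cell-free setup rather than cells; enzyme activity read as free iodide liberated from substrate via Sandell-Kolthoff colorimetry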
# Protocol: CCTE_GLTED_hDIO1 is a cell-free, single-readout assay designed to test the inhibitory activity of chemicals toward human iodothyronine Deiodinase type 1 (DIO1) enzyme. Enzyme is incubated in presence of test chemical for 3 hours during which uninhibited enzyme liberates free iodide from substrate. Free iodide is measured in a second step using the Sandell-Kolthoff method.CCTE_GLTED_hDIO1 is the assay component measured from the CCTE_GLTED_hDIO1 assay. It is designed to make measurements of enzyme activity, a form of enzyme reporter, as detected with absorbance signals by spectrophotometry.Data from the assay component CCTE_GLTED_hDIO1 was analyzed into 1 assay endpoint. This assay endpoint, CCTE_GLTED_hDIO1, was analyzed in the positive analysis fitting direction relative to DMSO as the negative control and baseline of activity. Using a type of enzyme reporter, loss-of-signal activity can be used to understand changes in the enzymatic activity as they relate to the gene DIO1. Furthermore, this assay endpoint can be referred to as a primary readout, because the performed assay has only produced 1 assay endpoint. To generalize the intended target to other relatable targets, this assay endpoint is annotated to the 'deiodinase' intended target family, where the subfamily is 'deiodinase Type 1'.
# […] assay, developed at Great Lakes Toxicology and Ecology Division (GLTED) within the EPA's Center for Computational Toxicology and Exposure (CCTE), is designed to test the chemicals' ability to inhibit DIO1. Assay is based on iodide release measured by the Sandell-Kolthoff method and is run in 96-well plate format with assay plates run in triplicate (n=3). The method used for the deiodinase assay was largely based on Renko et al. (2012, 2015). These works describe the utilization of the SK reaction to measure deiodinase-liberated iodide in a 96-well-plate format. The SK reaction is based on the reduction of the yellow-colored cerium IV to the non-colored cerium III by arsenic, with the rate of this reaction increased in the presence of iodide in a concentration-dependent manner (Sandell and Kolthoff, 1937). Iodinated test chemicals can interfere as competitive inhibitors, or if the stock chemical has contaminating free-iodide present. Other chemicals, e.g.: nitrite, iron, and thiocyanate can interfere with the Sandell-Kolthoff reaction (see Sandell and Kolthoff, 1937).
row,SMILES,AC50
1,O=P(O)(O)CCC(F)(F)C(F)(F)C(F)(F)C(F)(F)C(F)(F)C(F)(F)C(F)(F)C(F)(F)F,182 µM (active)
2,CCCCCCCCCCCCOC(=O)c1cc(O)c(O)c(O)c1,53.4 µM (active)
3,CCCCCCCCCCCC,84.4 µM (active)
4,O=C(O)C(F)(F)OC(F)(F)C(F)(F)OC(F)(F)C(F)(F)OC(F)(F)C(F)(F)C(F)(F)C(F)(F)F,24.6 µM (active)
5,NC(=NCCCCCCN=C(N)/N=C(\N)Nc1ccc(Cl)cc1)/N=C(\N)Nc1ccc(Cl)cc1,21.3 µM (active)
6,CCCCCCCCCC=CCC1CC(=O)OC1=O (stereo unspecified),31.9 µM (active)

# Molecular target: Nucleoli Translocation, AR (gene 367) (UniProt P10275)
# Sequence (P10275 whole entry, looked up): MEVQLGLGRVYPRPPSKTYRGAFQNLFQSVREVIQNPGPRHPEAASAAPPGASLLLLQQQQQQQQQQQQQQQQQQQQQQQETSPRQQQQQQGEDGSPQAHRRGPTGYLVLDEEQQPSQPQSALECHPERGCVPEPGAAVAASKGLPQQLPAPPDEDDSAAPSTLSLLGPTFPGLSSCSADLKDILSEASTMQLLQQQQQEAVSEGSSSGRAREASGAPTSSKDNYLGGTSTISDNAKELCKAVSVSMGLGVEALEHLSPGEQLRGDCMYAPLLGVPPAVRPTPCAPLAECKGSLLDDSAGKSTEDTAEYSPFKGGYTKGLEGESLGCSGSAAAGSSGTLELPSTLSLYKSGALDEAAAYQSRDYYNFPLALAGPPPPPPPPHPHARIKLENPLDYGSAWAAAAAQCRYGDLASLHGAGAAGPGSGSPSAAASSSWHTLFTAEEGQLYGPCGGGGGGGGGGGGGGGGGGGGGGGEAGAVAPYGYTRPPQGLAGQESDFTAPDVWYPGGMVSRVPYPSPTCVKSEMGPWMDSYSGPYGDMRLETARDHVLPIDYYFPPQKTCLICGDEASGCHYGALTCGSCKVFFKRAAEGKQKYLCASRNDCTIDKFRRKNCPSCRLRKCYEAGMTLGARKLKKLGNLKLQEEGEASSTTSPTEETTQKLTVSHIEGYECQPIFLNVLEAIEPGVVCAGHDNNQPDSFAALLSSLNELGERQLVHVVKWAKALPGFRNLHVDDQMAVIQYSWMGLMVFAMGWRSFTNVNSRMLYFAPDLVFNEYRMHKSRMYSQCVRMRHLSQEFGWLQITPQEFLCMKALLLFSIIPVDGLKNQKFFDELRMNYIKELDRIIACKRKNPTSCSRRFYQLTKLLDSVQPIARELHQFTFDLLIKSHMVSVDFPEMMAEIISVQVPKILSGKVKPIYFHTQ
# Test: UPITT_HCI_U2OS_AR_TIF2_Nucleoli_Antagonist: University of Pittsburgh U2OS Androgen Receptor-Transcriptional Intermediary Factor 2 (AR-TIF2) Antagonism High Content Imaging Assay for Nucleoli Translocation (AID 2283997)
# Outline: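 Measured quantity was AR-RFP fluorescence localized to nucleoli in engineered U2OS cells also bearing TIF2-GFP, acquired on automated high-content imagers. Primary testing used 20 uM compound; actives were confirmed in triplicate wells.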
SMILES,outcome,AC50
Cc1cc(C(=C2C=CC(=Nc3ccc(S(=O)(=O)O)cc3)C=C2)c2ccc(Nc3ccc(S(=O)(=O)O)cc3)cc2)cc(S(=O)(=O)O)c1N,inactive,
CC(O)COc1ccccc1 (stereo unspecified),inactive,
CCCCCc1ccc(O)cc1,,31.9 µM (active)
COc1cc([N+](=O)[O-])ccc1N,inactive,
CC1COCc2cc3c(cc21)C(C)(C)C(C)C3(C)C (stereo unspecified),,9.92 µM (active)
O=C(NCc1ncc(C(F)(F)F)cc1Cl)c1c(Cl)cccc1Cl,inactive,
O=C(c1ccccc1)c1ccccc1,inactive,
CCCCCCC(C)(C)C(=O)O,inactive,
CN(C)CCOC(c1ccccc1)c1ccccc1,inactive,
NC(=NCCCCCCN=C(N)/N=C(\N)Nc1ccc(Cl)cc1)/N=C(\N)Nc1ccc(Cl)cc1,,16.5 µM (active)
CC(C)[C@@H]1CC[C@@H](C)C[C@H]1O,inactive,
CCCCCCCCCC=CCC1CC(=O)OC1=O (stereo unspecified),inactive,
CN(Cc1cnc2nc(N)nc(N)c2n1)c1ccc(C(=O)N[C@@H](CCC(=O)O)C(=O)O)cc1,inactive,
CCCCCCc1ccc(N)cc1,inactive,
CC(=O)Nc1ccc(O)cc1,inactive,

# Molecular target: Nucleoli Translocation, AR (gene 367) (UniProt P10275)
# Test: UPITT_HCI_U2OS_AR_TIF2_Nucleoli_Agonist: University of Pittsburgh U2OS Androgen Receptor-Transcriptional Intermediary Factor 2 (AR-TIF2) Agonism High Content Imaging Assay for Nucleoli Translocation (AID 2283998)
# Outline: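 Readout is red (AR-RFP) fluorescence localized to nucleoli, measured by high-content imaging and analysed for increase relative to DMSO. Compound series spanned 0.195 to 50 uM final in 0.5% DMSO.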
SMILES,outcome,AC50
CC(O)COc1ccccc1 (stereo unspecified),inactive,
CCCCCc1ccc(O)cc1,,39.1 µM (active)
O=C(NCc1ncc(C(F)(F)F)cc1Cl)c1c(Cl)cccc1Cl,inactive,
O=C(c1ccccc1)c1ccccc1,inactive,
CCCCCCC(C)(C)C(=O)O,inactive,
CN(C)CCOC(c1ccccc1)c1ccccc1,inactive,
CCCCc1ccc2ccccc2c1S(=O)(=O)O,inactive,
NC(=NCCCCCCN=C(N)/N=C(\N)Nc1ccc(Cl)cc1)/N=C(\N)Nc1ccc(Cl)cc1,inactive,
CC(C)[C@@H]1CC[C@@H](C)C[C@H]1O,inactive,
CN(Cc1cnc2nc(N)nc(N)c2n1)c1ccc(C(=O)N[C@@H](CCC(=O)O)C(=O)O)cc1,inactive,
CCCCCCc1ccc(N)cc1,inactive,

# Molecular target: Ratio of Nucleoli Translocation and Cytoplasm, AR (gene 367) (UniProt P10275)
# Sequence (P10275 whole entry, looked up): as above
# Test: UPITT_HCI_U2OS_AR_TIF2_Nucleoli_Cytoplasm_Ratio_Antagonist: University of Pittsburgh U2OS Androgen Receptor-Transcriptional Intermediary Factor 2 (AR-TIF2) Antagonism High Content Imaging Assay for Ratio of Nucleoli Translocation and Cytoplasm (AID 2283999);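 also: antagonists lower the DHT-driven ratio of nucleolar to cytoplasmic red signal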
# Outline: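 High-content imaging quantifies the red nucleolar:cytoplasmic fluorescence ratio in U2OS cells with AR-RFP and TIF2-GFP. Final concentrations are 20 uM (screen) or 0.195–50 uM (dose response), analysed against DHT as baseline.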
SMILES,outcome,AC50
Cc1cc(C(=C2C=CC(=Nc3ccc(S(=O)(=O)O)cc3)C=C2)c2ccc(Nc3ccc(S(=O)(=O)O)cc3)cc2)cc(S(=O)(=O)O)c1N,inactive,
CC(O)COc1ccccc1 (stereo unspecified),inactive,
CCCCCc1ccc(O)cc1,,86.1 µM (active)
COc1cc([N+](=O)[O-])ccc1N,inactive,
CC1COCc2cc3c(cc21)C(C)(C)C(C)C3(C)C (stereo unspecified),inactive,
O=C(NCc1ncc(C(F)(F)F)cc1Cl)c1c(Cl)cccc1Cl,inactive,
O=C(c1ccccc1)c1ccccc1,inactive,
CCCCCCC(C)(C)C(=O)O,inactive,
CCCCc1ccc2ccccc2c1S(=O)(=O)O,inactive,
NC(=NCCCCCCN=C(N)/N=C(\N)Nc1ccc(Cl)cc1)/N=C(\N)Nc1ccc(Cl)cc1,,11.6 µM (active)
CCCCCCc1ccc(N)cc1,inactive,

# Molecular target: Ratio of Nucleoli Translocation and Cytoplasm, AR (gene 367) (UniProt P10275)
# Test: UPITT_HCI_U2OS_AR_TIF2_Nucleoli_Cytoplasm_Ratio_Agonist: University of Pittsburgh U2OS Androgen Receptor-Transcriptional Intermediary Factor 2 (AR-TIF2) Agonism High Content Imaging Assay for Ratio of Nucleoli Translocation and Cytoplasm (AID 2284000);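 also: hits raise the red nucleolar to cytoplasm ratio above vehicle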
# Outline: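 Read-out first: nucleolar-to-cytoplasm ratio of red (AR-RFP) signal, quantified by high-content imaging in U2OS cells co-expressing TIF2-GFP. Activity is scored as signal increase over DMSO. Single-point screening used 20 uM final (0.2% DMSO).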
SMILES,outcome,AC50
Cc1cc(C(=C2C=CC(=Nc3ccc(S(=O)(=O)O)cc3)C=C2)c2ccc(Nc3ccc(S(=O)(=O)O)cc3)cc2)cc(S(=O)(=O)O)c1N,inactive,
CC(O)COc1ccccc1 (stereo unspecified),inactive,
CCCCCc1ccc(O)cc1,inactive,
COc1cc([N+](=O)[O-])ccc1N,inactive,
O=C(NCc1ncc(C(F)(F)F)cc1Cl)c1c(Cl)cccc1Cl,inactive,
O=C(c1ccccc1)c1ccccc1,inactive,
CCCCCCC(C)(C)C(=O)O,inactive,
CN(C)CCOC(c1ccccc1)c1ccccc1,inactive,
CCCCc1ccc2ccccc2c1S(=O)(=O)O,inactive,
NC(=NCCCCCCN=C(N)/N=C(\N)Nc1ccc(Cl)cc1)/N=C(\N)Nc1ccc(Cl)cc1,inactive,
CCCCCCCCCC=CCC1CC(=O)OC1=O (stereo unspecified),inactive,
CN(Cc1cnc2nc(N)nc(N)c2n1)c1ccc(C(=O)N[C@@H](CCC(=O)O)C(=O)O)cc1,inactive,
CCCCCCc1ccc(N)cc1,,78.4 µM (active)
